Results published in PubChem BioAssay (NCI).
Values joined by “and” are separate entries in the source; they are usually repeats but may differ in a detail not shown here. Equal entries are not always repeated. The panel holds about 83,000 compounds, 20% with a hit somewhere; the sample as a whole holds those more often.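 Treatment: one concentration, 48 hours, 96-well format. Scoring: percent growth, with anything below 10 considered active.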 Active and inactive are the calls of the source.

Key:
Assay in all cases: NCI-60 one-dose screen, 48 h (100 = growth as untreated, 0 = no growth, -100 = all killed)
Conditions in all cases: 10 µM unless noted
SK-MEL-2 melanoma = test system: SK-MEL-2 melanoma
EKVX NSCLC = test system: EKVX NSCLC
SN12C renal = test system: SN12C renal
UO-31 renal = test system: UO-31 renal
TK-10 renal = test system: TK-10 renal
ACHN renal = test system: ACHN renal
CAKI-1 renal = test system: CAKI-1 renal
A498 renal = test system: A498 renal
CCRF-CEM leukemia = test system: CCRF-CEM leukemia
MOLT-4 leukemia = test system: MOLT-4 leukemia

Measured: growth

O=[N+]([O-])c1ccc(NC(c2ccccc2)c2ccc3cccnc3c2O)cc1 (stereo not given)
inactive: SK-MEL-2 melanoma 36.3% | EKVX NSCLC 19.9% | SN12C renal 14.8% | TK-10 renal 42.7% | ACHN renal 15.8% | A498 renal 55.8% | CCRF-CEM leukemia 10.2%
active: UO-31 renal -2.13% | CAKI-1 renal 2.88% | MOLT-4 leukemia 9.81%

O=C(/C=C/C=C/c1ccc2c(c1)OCO2)N1CCCCC1
inactive: SK-MEL-2 melanoma 128% and 57.5% | EKVX NSCLC 78.9% and 95.9% | SN12C renal 97.9% and 100% | UO-31 renal 88.8% and 74.4% | TK-10 renal 157% and 175% | ACHN renal 106% | CAKI-1 renal 92.6% and 106% | A498 renal 92.7% and 83.6% | CCRF-CEM leukemia 109% and 107% | MOLT-4 leukemia 98.3% and 84%

Nc1c(Cl)cc2c(c1Br)C(=O)c1ccccc1C2=O
inactive: SK-MEL-2 melanoma 103% | EKVX NSCLC 60.2% | SN12C renal 87.3% | UO-31 renal 63.2% | TK-10 renal 108% | ACHN renal 73% | CAKI-1 renal 82.3% | A498 renal 110% | CCRF-CEM leukemia 96.2% | MOLT-4 leukemia 87.8%

O=S(=O)(O)c1ccc2cc(O)ccc2c1
inactive: SK-MEL-2 melanoma 106% | EKVX NSCLC 106% | SN12C renal 105% | UO-31 renal 95.1% | TK-10 renal 99.7% | ACHN renal 106% | CAKI-1 renal 99.5% | A498 renal 78.8% | CCRF-CEM leukemia 109% | MOLT-4 leukemia 103%

CC(O)CCNC(c1ccccc1)C(O)c1ccccc1 (stereo not given)
inactive: SK-MEL-2 melanoma 99.4% | EKVX NSCLC 115% | SN12C renal 108% | UO-31 renal 92.9% | TK-10 renal 106% | ACHN renal 109% | CAKI-1 renal 104% | A498 renal 103% | CCRF-CEM leukemia 93.7% | MOLT-4 leukemia 102%

O=C(OCc1ccccc1)c1ccccc1
inactive: SK-MEL-2 melanoma 126% and 87.8% | EKVX NSCLC 101% and 104% | SN12C renal 93.2% and 117% | UO-31 renal 107% and 64.8% | TK-10 renal 105% and 102% | ACHN renal 111% and 98.1% | CAKI-1 renal 99.7% and 90.2% | A498 renal 88.6% and 81.3% | CCRF-CEM leukemia 104% | MOLT-4 leukemia 102% and 83.3%

COc1cc(NCCCCCNC(C)C)c2ncccc2c1
inactive: SK-MEL-2 melanoma 93.1% and 66.7% | EKVX NSCLC 95.5% and 105% | SN12C renal 93.5% and 83.6% | UO-31 renal 59.7% and 45.4% | TK-10 renal 91.9% and 90.1% | ACHN renal 100% and 90.5% | CAKI-1 renal 91.6% and 92.5% | A498 renal 77.2% | CCRF-CEM leukemia 106% and 117% | MOLT-4 leukemia 104% and 88%

O=C(N=C1C(=O)C2(CCCCC2)C2(N=C(c3ccccc3)OC2=O)C12CCCCC2)c1ccccc1 (stereo not given)
inactive: SK-MEL-2 melanoma 76% | EKVX NSCLC 70.5% | SN12C renal 77.8% | UO-31 renal 58.5% | TK-10 renal 86.2% | ACHN renal 80.5% | CAKI-1 renal 70.9% | A498 renal 98.2% | CCRF-CEM leukemia 37.4% | MOLT-4 leukemia 50.5%

CC(C)(C(=O)c1cccnc1)c1cccnc1
inactive: SK-MEL-2 melanoma 101% and 99.7% | EKVX NSCLC 102% and 124% | SN12C renal 96.1% and 113% | UO-31 renal 77.5% and 93.4% | TK-10 renal 103% and 110% | ACHN renal 97.3% and 111% | CAKI-1 renal 98.5% and 109% | A498 renal 73.3% and 130% | CCRF-CEM leukemia 91.8% | MOLT-4 leukemia 96.3% and 126%

O=C1c2ccccc2CN1c1ccccc1
inactive: SK-MEL-2 melanoma 70.6% | EKVX NSCLC 113% | SN12C renal 90.5% | UO-31 renal 121% | TK-10 renal 94.3% | ACHN renal 99% | CAKI-1 renal 102% | A498 renal 101% | CCRF-CEM leukemia 106% | MOLT-4 leukemia 85.2%

CN1C2C=CC(=O)C1C1C(=O)N(c3ccccc3)C(=O)C12 (stereo not given)
inactive: SK-MEL-2 melanoma 46.2% | EKVX NSCLC 106% | SN12C renal 60.2% | UO-31 renal 53.9% | TK-10 renal 78.9% | ACHN renal 63.9% | CAKI-1 renal 28% | A498 renal 106% | CCRF-CEM leukemia 50.5% | MOLT-4 leukemia 74.4%

OCCCc1ccccc1
inactive: SK-MEL-2 melanoma 106% | EKVX NSCLC 110% | SN12C renal 96.5% | UO-31 renal 72.6% | TK-10 renal 108% | ACHN renal 106% | CAKI-1 renal 104% | A498 renal 110% | CCRF-CEM leukemia 108% | MOLT-4 leukemia 111%

CN(C)c1ccc(C(=N)c2ccc(N(C)C)cc2)cc1
15.2% (inactive) and -1.88% (active): A498 renal
inactive: EKVX NSCLC 58% and 48.4% | SN12C renal 40.8% and 42.4% | UO-31 renal 50.1% and 37.5% | TK-10 renal 37% and 67% | ACHN renal 50.9% and 49.9% | CAKI-1 renal 30.8% and 19% | CCRF-CEM leukemia 33.5% | MOLT-4 leukemia 29.2% and 16.8%
22.1% (inactive) and 3.75% (active): SK-MEL-2 melanoma

OC(CC(c1ccccc1)c1cccc2ccccc12)(c1ccccc1)c1ccccc1 (stereo not given)
inactive: SK-MEL-2 melanoma 77.9% and 74.5% | EKVX NSCLC 79.8% and 54.9% | SN12C renal 91.3% and 84.9% | UO-31 renal 70.2% and 57.4% | TK-10 renal 75.9% and 82.7% | ACHN renal 83.9% and 93% | CAKI-1 renal 64.6% and 57% | A498 renal 73.4% and 89.7% | CCRF-CEM leukemia 38.5% and 83.4% | MOLT-4 leukemia 77.3% and 52.7%

Clc1ccc2sc(-c3ccccc3)nc2c1
inactive: SK-MEL-2 melanoma 77.2% | EKVX NSCLC 88.1% | SN12C renal 95.6% | UO-31 renal 77.6% | TK-10 renal 126% | ACHN renal 89.6% | CAKI-1 renal 90.7% | A498 renal 92.5% | CCRF-CEM leukemia 87% | MOLT-4 leukemia 92.3%

COc1cc(C2c3cc4c(cc3C(OC(=O)C[n+]3ccccc3)C3COC(=O)C23)OCO4)cc(OC)c1OC (stereo not given)
inactive: SK-MEL-2 melanoma 33.5% | EKVX NSCLC 42.5% | SN12C renal 12.4% | UO-31 renal 39.4% | TK-10 renal 63.4% | ACHN renal 20.9% | CAKI-1 renal 18.1% | CCRF-CEM leukemia 12.9% | MOLT-4 leukemia 15.5%
active: A498 renal -19.9%

CC(=O)Oc1cc(C)c(OC(C)=O)c(C)c1C
inactive: SK-MEL-2 melanoma 102% | EKVX NSCLC 95.8% | SN12C renal 98.9% | UO-31 renal 88.2% | TK-10 renal 124% | ACHN renal 100% | CAKI-1 renal 77.4% | A498 renal 109% | CCRF-CEM leukemia 100% | MOLT-4 leukemia 109%

CCN(CC)Cc1cc2[nH]c3c4ccc(Cl)cc4ncc3c2cc1OC
-21.5% (active) and 61% (inactive): CCRF-CEM leukemia
inactive: SK-MEL-2 melanoma 160% and 97.9% | EKVX NSCLC 83.5% and 75% | SN12C renal 72.9% and 78.8% | UO-31 renal 110% and 66.2% | TK-10 renal 123% and 89.8% | ACHN renal 83.7% and 73.4% | CAKI-1 renal 31.9% and 81.3% | A498 renal 146% and 106% | MOLT-4 leukemia 40.4%

CCN(CC)CCO/N=C1\CC(c2ccc(OC)c(OC)c2)Oc2ccccc21 (stereo not given)
inactive: SK-MEL-2 melanoma 104% | EKVX NSCLC 96.3% | SN12C renal 99.1% | UO-31 renal 71.7% | TK-10 renal 86.9% | ACHN renal 101% | CAKI-1 renal 83.3% | A498 renal 112% | CCRF-CEM leukemia 93% | MOLT-4 leukemia 90.6%

OCCS
inactive: SK-MEL-2 melanoma 108% | EKVX NSCLC 98.8% | SN12C renal 107% | UO-31 renal 98% | TK-10 renal 84.7% | ACHN renal 111% | CAKI-1 renal 105% | A498 renal 66.4% | CCRF-CEM leukemia 100% | MOLT-4 leukemia 92.2%
